These results are taken from PubChem BioAssay (NCATS).

Assay [1] deals with SC27B. Nature of the assay: qHTS profiling for inhibitors of Plasmodium falciparum proliferation (AID 504749). The note with it: P. falciparum in erythrocytes, SYBR Green DNA, 72 h; series mostly up to 28.7 µM. The essentials: (§1)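 SYBR Green fluorescence of parasite DNA, read after lysis and overnight dark incubation, measured growth over 72 h in erythrocyte culture at 0.3% parasitemia and 2.5% hematocrit. Data normalised to DMSO and 0.29 uM artemisinin, with plate-drift correction.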
(In general: In qHTS, concentration-response curves come from the screen itself.)

Assay [2] deals with TAB109. Described as above. The note with it: P. falciparum in erythrocytes, SYBR Green DNA, 72 h; series mostly up to 28.7 µM. The procedure, abridged:
as §1

The test system of assay [3] is TAB113. The assay is described as above. The note with it: P. falciparum in erythrocytes, SYBR Green DNA, 72 h; series mostly up to 28.7 µM. The procedure, abridged:
as §1

The test system of assay [4] is TAB165. The description is as above. As to conditions: P. falciparum in erythrocytes, SYBR Green DNA, 72 h; series mostly up to 28.7 µM. The procedure, abridged: as §1
Assay [5] deals with W2. The assay is described as above. The note with it: P. falciparum in erythrocytes, SYBR Green DNA, 72 h; series mostly up to 28.7 µM. The essentials: as §1
In assay [6] the test system is CRL-7250. Description: Cytotoxic Profiling of Annotated Libraries Using Quantitative High-Throughput Screening (AID 1296008). For max response: % is set by controls: 0 for no effect and ±100 for the full control effect. As to conditions: Five cell lines viability, CellTiter-Glo ATP luminescence, 48-72 h; max response: stronger effect = lower value. The procedure, abridged:
(§2)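 Cytotoxicity was measured as CellTiter-Glo ATP luminescence, read after 10 min at room temperature. Compound treatment of the cells lasted 48 or 72 hr at 37 degrees Celsius in a qHTS format.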

The test system of assay [7] is HEK293. The description is as above. The note with it: Five cell lines viability, CellTiter-Glo ATP luminescence, 48-72 h; max response: stronger effect = lower value. The procedure, abridged:
as §2

Assay [8] has as its system HaCat. The description is as above. The note with it: Five cell lines viability, CellTiter-Glo ATP luminescence, 48-72 h; max response: stronger effect = lower value. The procedure, abridged:
as §2
For orientation: ATP-based viability assays read luminescence as a measure of living cells.

The subject of assay [9] is KB-3-1. Described as above. The note with it: Five cell lines viability, CellTiter-Glo ATP luminescence, 48-72 h; max response: stronger effect = lower value. The procedure, abridged:
as §2

The test system of assay [10] is NIH3T3. The assay is described as above. As to conditions: Five cell lines viability, CellTiter-Glo ATP luminescence, 48-72 h; max response: stronger effect = lower value. The essentials: as §2
For assay [11], the system named is MCC-13. Nature of the assay: qHTS assay to identify novel small-molecules to repurpose for Merkel cell carcinoma treatment (AID 1296009). The note with it: MCC and control cell lines, CellTiter-Glo viability, 72 h; series mostly up to 46 µM. The procedure, abridged: (§3)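 Cell viability, measured as CellTiter-Glo luminescence, was normalized between DMSO and no-cell wells. The cells had been exposed to 8- or 11-point compound dilutions for 72 hr at 37 degree celsius.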

In assay [12] the test system is MCC-26. The description is as above. The note with it: MCC and control cell lines, CellTiter-Glo viability, 72 h; series mostly up to 46 µM. The essentials:
as §3

Assay [13] relates to MKL-1. Described as above. As to conditions: MCC and control cell lines, CellTiter-Glo viability, 72 h; series mostly up to 46 µM. The procedure, abridged:
as §3

Assay [14] has as its system MKL-2. Described as above. As to conditions: MCC and control cell lines, CellTiter-Glo viability, 72 h; series mostly up to 46 µM. The essentials: as §3
In assay [15] the test system is UISO. Described as above. The note with it: MCC and control cell lines, CellTiter-Glo viability, 72 h; series mostly up to 46 µM. The essentials:
as §3

Assay [16] relates to WaGa. Described as above. As to conditions: MCC and control cell lines, CellTiter-Glo viability, 72 h; series mostly up to 46 µM. The procedure, abridged: as §3
Assay [17] has as its system HACAT. The description is as above. As to conditions: MCC and control cell lines, CellTiter-Glo viability, 72 h; at 44.8 µM (top of the series) unless noted. The essentials:
as §3

In assay [18] the test system is CRL-7250. The assay is described as above. As to conditions: MCC and control cell lines, CellTiter-Glo viability, 72 h; at 44.8 µM (top of the series) unless noted. The essentials: as §3
The subject of assay [19] is NIH3T3. Described as above. The note with it: MCC and control cell lines, CellTiter-Glo viability, 72 h; at 44.8 µM (top of the series) unless noted. The essentials: as §3
Assay [20] has as its system HEK293T. The assay is described as above. As to conditions: MCC and control cell lines, CellTiter-Glo viability, 72 h; at 44.8 µM (top of the series). The essentials:
as §3

Each structure is given as a SMILES string. Several values for one entry are separate records, joined by “and”; a condition that tells them apart may be missing. Identical values can stand only once. Results filed as inconclusive are left out. Values without a mark were called inactive. Activity calls are given as the source filed them. Calls come from the whole dose curve; as a rule, active = well fitted inhibition curve with a large enough effect; inconclusive = small, poorly fitted or top-dose-only effect; inactive = flat fitted curve, though single readings scatter.
Note: nearly all actives have a fitted effect of over 60% in size.
Potency is the fitted concentration of half-maximal effect.

`c1ccc2nc(N3CCNCC3)ccc2c1`: the Potency entry in assay [1], in assay [2], in [3], in assay [4], in assay [5] and in assay [11] was “inactive” throughout. In addition, the Potency entry in assay [12], in assay [13], in assay [14], in assay [15] and in assay [16] was “inactive” each time. The max response in [6] is -2.05%; in assay [7], -18%; in [8], -23.1%; in assay [9], -16.3%; in assay [10], 0.319%.

As to `CCCCC1C(=O)NC(=O)N(C2CCCCC2)C1=O` (centres undefined), the max response was -13.7% in [6], 0.515% in assay [7], 2.39% in [9] and -9.24% in assay [10]. The compound was called inactive in [8] and in assay [17]. Moreover, the Potency entry in assay [11], in assay [12], in [13], in assay [14], in assay [15] and in [16] was “inactive” in each case.

Take `C[C@@H]1CN(C2CCC(C#N)(c3ccc(F)cc3)CC2)CC[C@]1(C(=O)O)c1ccccc1` (some centres undefined): the call in assay [6], in [10], in assay [18] and in [19] was inactive. Moreover, the figures for the max response in assay [7], in assay [8] and in [9] were -6.67%, 3.21% and -4.01%, respectively. Moreover, the Potency result in assay [11], in [12], in assay [13], in [14], in assay [15] and in [16] was “inactive” throughout.

As to `COCC(=O)N(c1c(C)cccc1C)C(C)C(=O)OC` (centres undefined), the Potency entry in [1], in assay [3], in assay [5], in assay [11], in [12] and in assay [13] was “inactive” each time. For the same compound, the Potency result in assay [14], in assay [15] and in assay [16] was “inactive” each time. Further, the max response in assay [6] is 1.66%; in [7] it was -19.3%; in assay [8], 3.69%; in [9], -13.6%. For the same compound, the compound was classed as inactive in assay [10] and in assay [19].

On to `CCCC[N+]1(C)[C@@H]2CC(OC(=O)[C@H](CO)c3ccccc3)C[C@H]1[C@@H]1O[C@@H]12` (some centres undefined), for which the max response in assay [6] was -24.5%; in [8] it was -9.09%; in assay [9], 6.44% and 1.1%; in assay [10] it was 4.56% and 3.97%. Also, the compound was called inactive in [6], in [7], in assay [8], in [18], in assay [17] and in assay [20]. The Potency result in assay [11], in assay [12], in assay [13], in [14], in assay [15] and in assay [16] was “inactive” throughout.

Take `O=c1n(Cl)c(=O)n(Cl)c(=O)n1Cl`: the Potency entry in [1], in assay [2], in assay [3], in assay [4], in [5] and in [11] was “inactive” throughout. Moreover, the Potency result in assay [12], in assay [13], in assay [14], in [15] and in assay [16] was “inactive” throughout. Besides, the call in assay [6], in assay [8], in assay [18] and in [17] was inactive. For the same compound, the max response in assay [7] was -82.7%; in assay [9], 7.13%; in [10], 2.85%.

Regarding `COP(=O)(OC)C(O)C(Cl)(Cl)Cl` (centres undefined), the Potency result in assay [1], in assay [2], in assay [3], in assay [4], in assay [11] and in assay [12] was “inactive” each time. Besides, the Potency entry in assay [13], in assay [14], in [15] and in assay [16] was “inactive” each time. In assay [5], the Potency was 4.26 µM (active). Also, the max response is 3.85% in assay [6] and -12.2% in assay [9]. Besides, the call in assay [7], in [8], in assay [10], in [17], in assay [20] and in [19] was inactive.

Take `Cc1ccc(N=CN(C)C=Nc2ccc(C)cc2C)c(C)c1`: the Potency result in assay [1], in [2], in assay [3], in [4], in assay [5] and in [11] was “inactive” each time. Also, the Potency entry in assay [12], in [13], in assay [14], in [15] and in [16] was “inactive” in each case. The max response in [6] is -6.67%; in assay [8] it was -15.3%; in assay [9], 1.07%. Further, the outcome in [7], in [10], in [20] and in assay [19] was inactive.

`C[C@@H]1CC[C@H]2[C@@H](C)C(=O)O[C@@H]3O[C@@]4(C)CC[C@@H]1[C@]32OO4`: the figures for the max response in assay [6], in assay [9] and in assay [10] were -4.21%, -14.6% and -3.92%, respectively. The Potency in [7] was 2.37 µM (active). In addition, the compound was classed as inactive in assay [8] and in assay [17]. Besides, the Potency result in assay [11], in assay [12], in assay [13], in [14] and in assay [16] was “inactive” in each case.

Turning to `C[C@]12CC[C@H]3[C@@H](CCC4=CC(=O)CC[C@@H]43)[C@@H]1CC[C@@H]2O`, the max response in [6] is -5%; in assay [7], 0.616%; in assay [10], -16.1%. Besides, the compound was called inactive in assay [8] and in [17]. Moreover, in assay [9], the Potency is 11.6 µM (active) and 20.6 µM (active). Besides, the Potency result in [11], in assay [12], in assay [13], in assay [14], in assay [15] and in [16] was “inactive” throughout.

In the case of `CC(C)[N+](C)(CCC(C(N)=O)(c1ccccc1)c1ccccc1)C(C)C`, the Potency entry in assay [1], in [2], in assay [3], in assay [4], in assay [11] and in assay [12] was “inactive” in each case. For the same compound, the Potency entry in assay [15] is “inactive”. The max response in [6] was 3.89%; in [7], -1%; in assay [9], 11.9%. Besides, the compound was classed as inactive in assay [8], in assay [10], in [17] and in [19]. The Potency in assay [16] is 23.7 µM (active).

In the case of `COc1ccc(OC)c(CC(C)N)c1` (centres undefined), the max response in assay [6] was -3.68%; in assay [7], -0.178%; in assay [9], -0.889%; in assay [10], -6.71%. The call in [8] was inactive. For the same compound, in assay [17], the outcome is “inactive [at 92 µM]”. The Potency entry in assay [11], in assay [12], in assay [13], in assay [14], in [15] and in assay [16] was “inactive” in each case.

As for `c1cc2c(c(N3CCNCC3)c1)OCCO2`, the Potency result in assay [1], in assay [2], in assay [3], in [4], in [5] and in assay [11] was “inactive” in each case. Also, the Potency entry in assay [12], in assay [13], in assay [14], in [15] and in [16] was “inactive” each time. Further, the max response in assay [6] is -0.883%; in [7], -10.2%; in assay [9] it was -5.14%; in assay [10] it was 1.17%. For the same compound, the result in assay [8] and in [17] was inactive.
